ATXN2 expr inh: Primary qHTS for Inhibitors of ATXN expression; HEK-293 ATXN2-luciferase reporter, luminescence, 24 h; Potency, µM (series often up to 57 µM), hits mostly inhibitors; 0.72% of 360,000 active; further: nearly all actives have a fitted effect of over 55% in size
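qHTS (up to 57 uM final) was run with 24 h compound exposure of reporter cells at 37 °C. Each well was multiplexed: SteadyGlo luminescence measured ATXN2-luciferase expression after a fluorogenic Gly-Phe-AFC viability readout (25 uM final).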
TDP1 cell CPT: qHTS for Inhibitors of human tyrosyl-DNA phosphodiesterase 1 (TDP1): qHTS in cells in presence of CPT; chicken DT40 Tdp1-/-;hTDP1 cells + 20 nM CPT, ATP luminescence, 48 h; Potency, µM (titrated, usually from 46.2 µM), actives largely listed as inhibitors; 12% of 420,000 active; AID 686979, 2013; further: nearly all actives have a fitted effect of over 55% in size
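Chicken DT40 Tdp1-/- cells complemented with human TDP1, 400 cells/well, exposed to compounds plus 20 nM camptothecin for at least 48 h at 37 C; viability read as ATP content by CellTiter-Glo luminescence.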
DT40 TDP1 no CPT: qHTS for Inhibitors of human tyrosyl-DNA phosphodiesterase 1 (TDP1): qHTS in cells in absence of CPT. AID 686978, 2013. 15% of 420,000 active. DT40 Tdp1-/- hTDP1 cells, no CPT, ATP luminescence, 48 h. Potency, µM (highest dose often 46.2 µM), actives largely listed as inhibitors; further: nearly all actives have a fitted effect of over 55% in size
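Stably hTDP1-transfected Tdp1-null chicken DT40 cells were treated with library compounds minus camptothecin and grown for at least 48 hr at 37 °C, after which cellular ATP was quantified by luminescence.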
TGFb SMAD3 inh: qHTS for Inhibitors of TGF-b; 1.2% of 410,000 active; Potency, µM (titrated, usually from 46.1 µM), hits mostly inhibitors; HepG2 CAGA-GFP TGF-b/SMAD3 reporter, GFP fluorescence, 18 h; TGF-beta stimulated, 500 pg/mL final; further: nearly all actives have a fitted effect of over 65% in size
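First, reporter cells (HEPG2 CAGA-GFP) rested 2 h at 37 degrees C. Next, compounds were pinned in and TGF-beta added to 500 pg/mL final. After 18 h, GFP was imaged per cell and summed per well.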
HepG2 viability: qHTS for Inhibitors of TGF-b: Cytotox Counterscreen | HepG2 CAGA-GFP viability, ATP luminescence, 18 h | Potency, µM (doses to about 46.1 µM), actives largely listed as cytotoxic | 0.76% of 410,000 active | AID 588856, 2011
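CellTiter-Glo luminescence gave cytotoxicity after 18 hours at 37 degrees C. The cells were HepG2 CAGA-GFP in 1% FBS DMEM, stimulated with 500 pg/mL TGF-beta after compound addition. %Activity was normalised to no-cell wells (complete cell-killing) and DMSO (no toxicity), and curves were fitted and classified.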
ATXN viability: Viability Counterscreen for Primary qHTS for Inhibitors of ATXN expression; S2 cells (HEK-293 line with an ATXN2-luciferase reporter) viability, CellTiter-Fluor protease fluorescence, 24 h; Potency, µM (titrated, usually from 56.7 µM), most hits filed as cytotoxic; 0.49% of 400,000 active; AID 651635, 2014; further: nearly all actives have a fitted effect of over 40% in size
A number is an active result; . = inactive; ? = inconclusive; / = no result given; ! = not active in a repeat. The list is not random: actives were taken first. Their share in the collection is about 17%. The call rests on the fitted dose curve; in most records, active means well fitted curve in the direction sought with a large enough effect; inconclusive means small, poorly fitted or top-dose-only effect, or another doubt; inactive means no such curve, though single readings can be large; an effect the other way counts as inactive or inconclusive.

SMILES	ATXN2 expr inh	TDP1 cell CPT	DT40 TDP1 no CPT	TGFb SMAD3 inh	HepG2 viability	ATXN viability
O=C(Nc1nc2ccccc2s1)c1cc(-c2ccco2)nc2ccccc12	.	18.4µM	18.4µM	.	.	.
COc1ccc([C@H]2CC(=O)C=C(c3cc(Cl)ccc3OC)C2)cc1	.	13µM	?	?	.	?
COc1ccc(-n2c(SCC(=O)Nc3ccccc3)nc3c(c2=O)SCC3)cc1	.	.	.	.	.	.
CC(=O)N(C)c1ccc(NCc2cc(=O)oc3cc(C)c(O)cc23)cc1	/	.	?	.	.	.
C[C@H]1CN([C@@H](C)CO)C(=O)Cc2cc(NC(=O)C3CC3)ccc2O[C@H]1CN(C)Cc1ccc(Oc2ccccc2)cc1	?	?	?	?	.	/
C#CCn1c(=NC(=O)c2ccco2)sc2cccc(Cl)c21	.	.	.	.	.	?
O=C(c1ccc2c(c1)N(Cc1ccc(Cl)cc1)C(=O)c1ccccc1S2(=O)=O)N1CCc2ccccc21	.	5.8µM	7.31µM	.	.	.
COc1ccc(S(=O)(=O)N(CCN2CCOCC2)Cc2cc(OC)ccc2OC)cc1	.	.	13µM	.	.	.
O=C(Nc1ccc(Cl)cc1)C(Cl)C(=O)c1ccccc1 (centres undefined)	.	9.2µM	13µM	.	.	.
COCCNC(=O)C1(C)CCCN(C(=O)COc2ccccc2)C1 (centres undefined)	.	21µM	1.8µM	.	.	.
O=C(CN1CCN(c2ncc(C(F)(F)F)cc2Cl)CC1)N1CCN(c2ncc(C(F)(F)F)cc2Cl)CC1	.	17.8µM	15.8µM	.	.	?
O=C(Nc1ccc(O)c(-c2nc3ccccc3o2)c1)C1(c2ccccc2)CCCC1	.	?	?	.	.	.
CCCNC(=O)C1(C)CCCN(Cc2ccc(C)cc2)C1 (centres undefined)	.	.	?	.	.	.
COc1ccc(N2CCN(C(=O)Oc3ccc([N+](=O)[O-])cc3)CC2)cc1	.	?	25.9µM	/	/	.
COc1ccc(NC(=O)C2(C)CCN2Cc2cccc(OC)c2F)cc1OC (centres undefined)	.	23µM	13µM	.	.	?
COC(=O)c1cc(S(=O)(=O)N2CCN(c3ccccc3F)CC2)c[nH]1	.	?	?	.	.	.
COC(=O)/C=C\c1cc(O)ccc1O	/	0.6µM	0.6µM	/	/	/
CSc1ccc(CCNC(=O)C2CCCN(S(=O)(=O)N3CCOCC3)C2)cc1 (centres undefined)	/	.	.	.	.	.
CCc1cccc(C)c1NC(=O)C(CC)n1ncn2c(cc3cc(C)ccc32)c1=O (centres undefined)	.	?	?	.	.	?
Cn1nnc2cc(C(=O)Nc3ccccc3F)ccc21	.	.	.	.	.	.
COC(=O)C1=Cc2cc(OC)cc([N+](=O)[O-])c2OC1N1CCOCC1 (centres undefined)	/	?	26µM	.	.	.
Nc1c(C(=O)c2ccccc2)sc2nsc(SCCN3CCCC3)c12	?	?	?	.	.	.
CC1CCN(c2ccc(NC(=O)c3ccc([N+](=O)[O-])o3)cc2)CC1	.	4.6µM	3.3µM	?	.	?
O=C(N/C(=C\c1ccc([N+](=O)[O-])cc1)C(=O)N1CCCCC1)c1ccccc1Br	.	.	?	.	.	.
Cc1c(Cl)cccc1NC(=O)NCc1c(-n2cccc2)sc2c1CCCC2	.	.	.	.	.	.
CCn1c(SCC(=O)N(C(C)C)C(C)C)nnc1-c1cc2ccccc2cc1O	.	23.1µM	18.4µM	.	.	.
CC(C)CCNC(=O)c1ccccc1SCC(=O)NC1CCCCCCC1	.	23µM	?	?	.	.
Cc1ccc(C2NC(=O)c3n[nH]c(-c4cccs4)c32)cc1 (centres undefined)	.	?	18.4µM	.	.	?
